In PubChem BioAssay (Tox21):
“And” between values parts separate entries of the source, which are not always exact repeats. Equal entries are not always repeated. Results filed as inconclusive are left out. A call without a number means that no potency is given here. A number with no mark means an inactive call. The source made the active and inactive calls. Unless noted, the call rests on the fitted dose curve; in most records, active means well fitted curve in the direction sought with a large enough effect in the repeat runs; inconclusive means weak or mixed curves; inactive means no such curve, though single readings can be large; an effect the other way counts as inactive or inconclusive.

Assays:
[1] = qHTS assay to identify small molecule agonists of the RXR signaling pathway - cell viability counter screen (AID 1159529); further: nearly all actives have a fitted effect of over 50% in size; further: potency means the concentration at half of the fitted maximal effect
Outline: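 Tox21 10K compounds were tested for cytotoxicity against GeneBLAzer RXR-alpha HEK 293T cells grown in 2% charcoal-stripped FBS. Exposure lasted 16 hr at 37 C, 5% CO2; viability read by CellTiter-Glo luminescence.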

[2] = qHTS assay to identify small molecule antagonists of the retinoid acid receptor (RAR) signaling pathway - cell viability counter screen (AID 1159551); further: nearly all actives have a fitted effect of over 35% in size; further: potency means the concentration at half of the fitted maximal effect
Outline: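 ATP-based viability, C3RL4 cells, 6 h at 37 C with 1 uM final retinol co-added after compound; luminescence read 30 min post CellTiter-Glo, RT.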

[3] = qHTS assay to identify small molecule antagonists of the retinoic acid receptor (RAR) signaling pathway (AID 1159552; further: nearly all actives have a fitted effect of over 50% in size; further: potency means the concentration at half of the fitted maximal effect)
Outline: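 Overnight-plated C3RL4 reporter cells get compound, then retinol to 1 uM final; plates sit 6 hr at 37 C, 5% CO2. A luciferase reagent is added and light output recorded after 30 min at room temperature.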

[4] = qHTS assay to identify small molecule antagonists of the estrogen related receptor (ERR) signaling pathway from Tox21 library - cell viability counter screen (AID 1224834); further: nearly all actives have a fitted effect of over 30% in size; further: potency means the concentration at half of the fitted maximal effect
Outline: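 Compounds in DMSO were pinned onto ERR cells that had been incubated for 6 h, and the plates were held at 37 C for 17.5 h. CellTiter-Fluor reagent was then added and fluorescence was measured after 30 min.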

[5] = molecular target: Luciferin 4-monooxygenase (Photinus pyralis) (UniProt P08659); test: qHTS assay to identify small molecule inhibitors of firefly luciferase (AID 1224835); further: nearly all actives have a fitted effect of over 25% in size; further: potency means the concentration at half of the fitted maximal effect
Chain of Luciferin 4-monooxygenase (Photinus pyralis) (P08659 whole entry, looked up): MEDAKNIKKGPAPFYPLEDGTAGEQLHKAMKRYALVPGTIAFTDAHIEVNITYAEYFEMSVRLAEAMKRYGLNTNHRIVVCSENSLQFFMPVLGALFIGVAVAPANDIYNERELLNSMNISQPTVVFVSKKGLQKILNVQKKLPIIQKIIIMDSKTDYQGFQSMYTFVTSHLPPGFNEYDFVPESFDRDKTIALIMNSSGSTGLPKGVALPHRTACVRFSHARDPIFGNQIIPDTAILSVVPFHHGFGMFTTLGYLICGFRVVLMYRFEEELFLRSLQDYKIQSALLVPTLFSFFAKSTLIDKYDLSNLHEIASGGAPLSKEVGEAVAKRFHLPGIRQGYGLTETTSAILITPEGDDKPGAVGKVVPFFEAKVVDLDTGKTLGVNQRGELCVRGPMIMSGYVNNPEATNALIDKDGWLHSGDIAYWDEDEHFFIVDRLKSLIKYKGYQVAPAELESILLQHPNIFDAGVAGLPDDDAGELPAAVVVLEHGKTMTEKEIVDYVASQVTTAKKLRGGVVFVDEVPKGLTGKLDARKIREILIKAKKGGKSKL
Outline: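 Quantitative HTS format; KM concentrations of both substrates. Purified P. pyralis FLuc activity quantified from luminescence images.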

[6] = qHTS assay to identify small molecule agonists of the constitutive androstane receptor (CAR) signaling pathway - cell viability counter screen (AID 1224836); further: nearly all actives have a fitted effect of over 45% in size; further: potency means the concentration at half of the fitted maximal effect
Outline: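 Fluorescence from CellTiter-Fluor indicates live cells after 23 h exposure. The human hepatoma line expresses hCAR and a CYP2B6-2.2kb reporter. Incubation medium contains 0.75 uM PK11195 (final).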

[7] = qHTS assay to identify small molecule antagonists of the constitutive androstane receptor (CAR) signaling pathway - cell viability counter screen (AID 1224837); further: nearly all actives have a fitted effect of over 45% in size; further: potency means the concentration at half of the fitted maximal effect
Outline: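 Cells are seeded, rested 4 hr at 37 C/5% CO2, dosed with compound (15-point series) and 50 nM CITCO, incubated a further 23 hr, and then CellTiter-Fluor reagent is added before fluorescence is read. The line is HepG2 with stable hCAR and CYP2B6-2.2kb.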

[8] = molecular target: Nuclear receptor subfamily 1 group I member 3 (Homo sapiens) (UniProt Q14994); test: qHTS assay to identify small molecule antagonists of the constitutive androstane receptor (CAR) signaling pathway (AID 1224838);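 further: HepG2 cells stably expressing hCAR with CYP2B6 luciferase reporter stimulated by CITCO; nearly all actives have a fitted effect of over 40% in size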; further: potency means the concentration at half of the fitted maximal effect
Chain of Nuclear receptor subfamily 1 group I member 3 (Homo sapiens) (Q14994 whole entry, looked up): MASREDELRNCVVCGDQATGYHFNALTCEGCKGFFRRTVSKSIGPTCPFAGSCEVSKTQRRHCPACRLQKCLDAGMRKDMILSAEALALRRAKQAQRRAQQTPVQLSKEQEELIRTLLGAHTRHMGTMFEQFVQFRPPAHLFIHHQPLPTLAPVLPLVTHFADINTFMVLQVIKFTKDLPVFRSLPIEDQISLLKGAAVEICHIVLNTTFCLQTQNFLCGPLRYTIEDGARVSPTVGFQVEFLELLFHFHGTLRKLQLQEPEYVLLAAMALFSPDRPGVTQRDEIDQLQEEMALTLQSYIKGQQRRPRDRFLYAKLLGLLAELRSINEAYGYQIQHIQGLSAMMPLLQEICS
Outline: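 Luminescence from a CYP2B6-2.2kb promoter reporter in hCAR-expressing HepG2 cells reflects CAR signaling. Cells received compounds at 15 concentrations and 50 nM CITCO (final), then incubated 24 h at 37 C/5% CO2.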

[9] = molecular target: Nuclear receptor subfamily 1 group I member 3 (Homo sapiens) (UniProt Q14994); test: qHTS assay to identify small molecule agonists of the constitutive androstane receptor (CAR) signaling pathway (AID 1224839); further: nearly all actives have a fitted effect of over 15% in size; further: potency means the concentration at half of the fitted maximal effect
Outline: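 Stable hCAR/CYP2B6-2.2kb HepG2 line in DMEM with 10% FBS; compounds (15 concentrations) and 0.75 uM PK11195 final, 24 h at 37 C/5% CO2, then ONE-Glo luminescence after 30 min.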

[10] = qHTS assay to identify small molecule antagonists of the estrogen related receptor signaling pathway with the pleiotropic PPARgamma coactivator (PGC) from Tox21 10K library - cell viability counter screen (AID 1224840; active means well fitted cell-killing curve with a large enough effect in the repeat runs, not every such curve was filed as active; further: nearly all actives have a fitted effect of over 40% in size; further: potency means the concentration at half of the fitted maximal effect)
Outline: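 Cell viability is measured by CellTiter-Fluor fluorescence in PGC/ERR cells that receive compounds after a 6-hour attachment period and are then incubated 17.5 hours at 37 C.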

[11] = qHTS assay to identify small molecule agonists of the estrogen related receptor signaling pathway with the pleiotropic PPARgamma coactivator (PGC) from Tox21 10K library (AID 1224842); further: nearly all actives have a fitted effect of over 15% in size
Outline: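 PGC/ERR reporter cells (NTP line) were seeded 2,000 per well, rested 6 h at 37 C/5% CO2, then pin-dosed with compounds in DMSO for 18 h at 37 C; luciferase read by One-Glo luminescence after 30 min at room temperature.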

[12] = molecular target: Thyrotropin receptor (Homo sapiens) (UniProt P16473); test: qHTS assay to identify small molecule agonists of the thyroid stimulating hormone receptor (TSHR) signaling pathway (AID 1224843; calls by dose curve; further: nearly all actives have a fitted effect of over 45% in size)
Chain of Thyrotropin receptor (Homo sapiens) (P16473 whole entry, looked up): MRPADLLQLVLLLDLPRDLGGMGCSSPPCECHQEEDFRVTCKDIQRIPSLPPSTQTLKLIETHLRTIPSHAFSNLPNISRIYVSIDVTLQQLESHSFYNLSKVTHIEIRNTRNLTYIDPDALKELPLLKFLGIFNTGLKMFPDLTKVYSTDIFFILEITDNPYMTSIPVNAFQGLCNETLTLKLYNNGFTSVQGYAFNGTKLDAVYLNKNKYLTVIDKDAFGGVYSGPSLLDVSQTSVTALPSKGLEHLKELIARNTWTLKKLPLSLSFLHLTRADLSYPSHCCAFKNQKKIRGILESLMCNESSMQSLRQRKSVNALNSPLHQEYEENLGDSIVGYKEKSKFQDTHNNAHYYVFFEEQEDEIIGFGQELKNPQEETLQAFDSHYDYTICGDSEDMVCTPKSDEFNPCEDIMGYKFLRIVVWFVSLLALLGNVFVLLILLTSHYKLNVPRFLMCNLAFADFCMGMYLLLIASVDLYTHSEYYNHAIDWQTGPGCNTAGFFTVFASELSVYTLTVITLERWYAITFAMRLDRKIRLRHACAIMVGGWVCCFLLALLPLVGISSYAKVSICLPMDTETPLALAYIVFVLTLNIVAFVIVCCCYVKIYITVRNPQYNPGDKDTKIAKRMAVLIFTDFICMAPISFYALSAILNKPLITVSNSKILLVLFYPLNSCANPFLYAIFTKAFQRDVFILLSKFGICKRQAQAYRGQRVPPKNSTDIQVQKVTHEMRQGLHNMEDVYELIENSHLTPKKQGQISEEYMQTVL
Outline: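 Using 15 concentrations per compound in triplicate, cAMP production was monitored in TSHR-HEK293 cells after 30 min compound incubation at RT; HTRF reagents followed, with fluorescence intensity recorded after 1 h.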

[13] = qHTS assay to identify small molecule antagonists of the estrogen related receptor signaling pathway with the pleiotropic PPARgamma coactivator (PGC) from Tox21 10K library (AID 1224841; call rule not given here; further: actives are mostly falling curves and most rising ones were filed inactive; nearly all actives have a fitted effect of over 50% in size; further: potency means the concentration at half of the fitted maximal effect)
Outline: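 Cells stably carrying the PGC/ERR reporter, seeded at 2,000 per well, received pin-transferred compounds 6 h post-plating. Exposure lasted 18 h at 37 C. Signal: One-Glo luminescence.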

| SMILES | Potency [1] | Potency [2] | Potency [3] | Potency [4] | Potency [5] | Potency [6] | Potency [7] | Potency [8] | Potency [9] | Potency [10] | Potency [11] | Potency [12] | Potency [13] |
| --- | --- | --- | --- | --- | --- | --- | --- | --- | --- | --- | --- | --- | --- |
| [Cl][Hg][c]1ccccc1 | 1.23 µM (active) | 17.2 µM (active) | 1.09 µM (active) | 3.44 µM (active) | 6.33 µM (active) | 6.86 µM (active) | 4.33 µM (active) | 3.86 µM (active) | inactive | 2.43 µM (active) | – | – | – |
| C=CC(=O)[O][Sn]([CH2]CCC)([CH2]CCC)[CH2]CCC | 1.38 µM (active) | 6.11 µM (active) | 0.864 µM (active) | 3.06 µM (active) | 35.6 µM (active) | 1.22 µM (active) | 1.93 µM (active) | – | inactive | 1.72 µM (active) | inactive | – | – |
| CCCN | inactive | inactive | inactive | inactive | inactive | inactive | inactive | – | – | inactive | – | inactive | – |
| CCNS(=O)(=O)C(F)(F)C(F)(F)C(F)(F)C(F)(F)C(F)(F)C(F)(F)C(F)(F)C(F)(F)F | inactive | inactive | inactive | inactive | inactive | inactive | inactive | inactive | inactive | inactive | inactive | – | inactive |
| CCCCN(CCCC)C(=S)[S-].CCCCN(CCCC)C(=S)[S-].[Ni+2] | inactive | inactive | inactive | inactive | inactive | inactive | inactive | – | – | inactive | – | – | – |
| C[C@]12C/C(=C/O)C(=O)C[C@@H]1CC[C@@H]1[C@@H]2CC[C@@]2(C)[C@H]1CC[C@]2(C)O | 24.8 µM (active) | inactive | 24.6 µM (active) and 26.6 µM (active) | 55 µM (active) | inactive | inactive | inactive | inactive | inactive | inactive | inactive | inactive | 43.7 µM (active) and 26.6 µM (active) |
| CCOC(=O)Cc1ccccc1 | inactive | inactive | inactive | inactive | inactive | inactive | inactive | inactive | inactive | inactive | – | inactive | – |
| N#Cc1sc2c(=O)c3ccccc3c(=O)c=2sc1C#N | 9.77 µM (active) | 27.3 µM (active) | 30.6 µM (active) | 48.6 µM (active) | 4.48 µM (active) | 8.63 µM (active) | 6.11 µM (active) | 8.63 µM (active) | 2.17 µM (active) | 48.6 µM (active) | inactive | – | – |
| COC(=O)c1cc(Oc2ccc(Cl)cc2Cl)ccc1[N+](=O)[O-] | inactive | inactive | inactive | – | inactive | inactive | – | – | – | inactive | – | inactive | – |
| O=[N+]([O-])c1cc(C(F)(F)F)c(Cl)c([N+](=O)[O-])c1Nc1ncc(C(F)(F)F)cc1Cl | 7.76 µM (active) | 54.5 µM (active) | 30.6 µM (active) | 27.3 µM (active) | – | 15.4 µM (active) | 15.4 µM (active) | 13.7 µM (active) | inactive | 8.63 µM (active) | – | – | – |
